Laboratory results published in PubChem BioAssay (NCATS).
Records with an inconclusive call do not appear. Where a call stands in place of a potency, no number is given. The source made the active and inactive calls. The call rests on the fitted dose curve; tested in HEK293 reporter line.

Test: qHTS for Inhibitors of the Functional Ribonucleoprotein Complex (vRNP) of Lassa (LASV) Arenavirus: LASV Primary Screen - GLuc reporter signal (AID 1347082); further: nearly all actives have a fitted effect of over 60% in size
Settings: LASV minigenome vRNP, Gaussia luciferase reporter; series mostly up to 57.5 µM

| Compound | Potency |
| --- | --- |
| OC[C@H]1O[C@@H](Oc2ccc(O)cc2)[C@H](O)[C@@H](O)[C@@H]1O | inactive |
| CC1(C)Oc2ccc(C#N)cc2[C@@H](N2CCCC2=O)[C@@H]1O | inactive |
| CC(=O)SCC(CC(=O)c1ccc(C)cc1)C(=O)O (stereo not drawn) | inactive |
| NC/C=C/C(=O)O | inactive |
| NS(=O)(=O)c1cc(C2(O)NC(=O)c3ccccc32)ccc1Cl (stereo not drawn) | inactive |
| CO[C@@]1(NC(=O)Cc2cccs2)C(=O)N2C(C(=O)O)=C(COC(N)=O)CS[C@@H]21 | inactive |
| CC(C)NCC(O)c1ccc(NS(C)(=O)=O)cc1 (stereo not drawn) | inactive |
| CCOC(=O)C1=C[C@@H](OC(CC)CC)[C@H](NC(C)=O)[C@@H](N)C1 | inactive |
| CC(C)(C)NCC(O)COc1cccc2c1C[C@H](O)[C@H](O)C2 (stereo partly drawn) | inactive |
| COc1cc(NS(=O)(=O)c2ccc(N)cc2)nc(C)n1 | inactive |
| Cc1onc(-c2ccccc2)c1C(=O)Cl | inactive |
| O=C(Oc1ccccc1C(=O)O)c1ccccc1O | inactive |
| O=c1[nH]c(=O)n([C@H]2C[C@H](O)[C@@H](CO)O2)cc1I | inactive |
| Cn1c([N+](=O)[O-])cnc1COC(N)=O | inactive |
| O=C(O)CCCC[C@@H]1SC[C@@H]2NC(=O)N[C@@H]21 | inactive |
| COc1c2occc2cc2ccc(=O)oc12 | inactive |
| NS(=O)(=O)c1cc(C(=O)NN2C[C@H]3[C@H]4CCC(C4)[C@H]3C2)ccc1Cl | inactive |
| CC(C)CN(C[C@@H](O)[C@H](Cc1ccccc1)NC(=O)O[C@H]1CO[C@H]2OCC[C@H]21)S(=O)(=O)c1ccc(N)cc1 | inactive |
